“And” between values parts separate entries of the source, which are not always exact repeats. Equal entries are not always repeated. The whole screen tested about 410,000 compounds, of which about 18,000 (4.4%) were called active. Roughly 7% stayed inconclusive and do not appear here. Cut-off read from the data, not from the text of the source: active = activity change below about -60%; inconclusive = no clear call, values can overlap the other calls; inactive = above about -39%. Many of the other results were omitted from the sample, so actives are more common in it than they were. A structure can be active in one record and inactive in another.
% is set by controls: 0 for no effect and ±100 for the full control effect.

The assay is described as follows: qHTS Assay for inhibitors of the human cytomegalovirus (HCMV). Particulars: HFF cells, HCMV-luciferase reporter, 72 h; at 57.5 µM; stronger effect = lower value. The essentials:
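HFF cells seeded 16 h at 37C, treated with compounds, infected with luciferase-reporter HCMV at MOI 1 PFU/cell; luciferase read at 72 h post infection, normalized to buffer-only and Salinomycin controls.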
With `CC(C)c1ccc(O)c(CN2CCN(c3ccccc3)CC2)c1`, the activity change, negative = inhibition was 12.7% (inactive). As for `Oc1c(CN2CCN(c3ccc(F)cc3)CC2)cc(Cl)c2cccnc12`, the activity change, negative = inhibition was -102% (active). Take `COc1ccccc1CN1CCCC(N2CCN(c3ccc(F)cc3)CC2)C1` (stereo not drawn): the activity change, negative = inhibition is -1.19% (inactive). In the case of `COc1ccc(CNc2nc(-c3ccccc3)nn2C(=O)c2ccccc2OC)cc1`, the activity change, negative = inhibition is -16.2% (inactive). In the case of `N#Cc1cccc(NC(=O)N[C@H]2CC[C@@]34CCCN3C(=O)CCC[C@H]4C2Cc2ccccc2)c1` (stereo partly drawn) it was 0.85% (inactive).

Regarding `COc1ccc(C(CCN(Cc2ccc(OC)c(OC)c2)C(=O)CCl)c2ccccc2)cc1` (stereo not drawn), the activity change, negative = inhibition is -91.8% (active). Take `CCOc1ccc(C(CCc2ccccc2)NC(=O)c2ccc(OC)c(OC)c2)cc1OCC` (stereo not drawn): the activity change, negative = inhibition is 37% (inactive). The same measure for `CCN(CCCCOC(=O)c1ccc(OC)c(OC)c1)C(C)Cc1ccc(OC)cc1` (stereo not drawn): -37% (inactive); for `Cc1noc2ncnc(NCc3ccccc3Cl)c12`: -26.2% (inactive).

In the case of `O=C(O)c1ccc2c3c(cccc13)C(=O)N(OS(=O)(=O)c1ccccc1)C2=O`, the activity change, negative = inhibition was -101% (active). The same measure for `Cc1cc(OCC(=O)Nc2ncn[nH]2)c(C)c(C)c1Br`: 1.07% (inactive); for `O=C(Nc1ccc(F)cc1F)c1cnn(-c2ccc(F)cc2)c1-n1cccc1`: -4.17% (inactive); for `COc1ccc(Cl)cc1NC(=O)CSc1nc(-c2cccs2)cc(C(F)(F)F)n1`: -23.8% (inactive). The same measure for `CC(=O)c1ccc(N2CCN(c3nc4c(S(=O)(=O)c5ccccc5)nnn4c4ccc(Cl)cc34)CC2)cc1`: 8.15% (inactive). Consider `O=[N+]([O-])c1cnc2ccc3ccccc3c2c1`, for which the activity change, negative = inhibition was -96.3% (active).

With `c1ccc2cc(CCCc3cc4ccccc4cn3)ncc2c1`, the activity change, negative = inhibition was -18.2% (inactive). On to `CN(CCc1ccccc1)c1ccc([N+](=O)[O-])cn1`, for which the activity change, negative = inhibition was 12.9% (inactive). The same measure for `O=C(c1c(F)cccc1F)N1CCN(c2ncc(Br)cn2)CC1`: 2.5% (inactive); for `CCOC(=O)c1ccc(N2C(=O)c3n[nH]c(-c4ccco4)c3C2c2ccc(O)cc2)cc1` (stereo not drawn): -8.9% (inactive); for `COC(=O)C1(O)CC(C(C)C)=NN1C(=O)c1ccc(Cl)cc1` (stereo not drawn): 27.1% (inactive). In the case of `O=C(c1ccc(Cl)cc1)N1N=C(c2ccccn2)CC1(O)C(F)(F)F` (stereo not drawn) it was -98.8% (active). With `O=C(C1CC1)N1N=C(c2ccc(Br)cc2)CC1(O)C(F)(F)F` (stereo not drawn), the activity change, negative = inhibition is 10% (inactive).

With `Cn1c(=O)c2c(-c3ccccc3Br)n(Cc3ccccc3)cc2n(C)c1=O`, the activity change, negative = inhibition is -17.1% (inactive).

As to `COc1ccc(OC)c(-c2noc(N3CCN(c4cc(Cl)ccc4C)CC3)n2)c1`, the activity change, negative = inhibition was -0.0922% (inactive).

With `Cc1cccc(NC(=O)Cn2nc(-c3ccc(Cl)cc3)c3ccccc3c2=O)c1`, the activity change, negative = inhibition is -6.04% (inactive). Take `CNc1cncc(-c2cccc(C(=O)N3CCOCC3)c2)n1`: the activity change, negative = inhibition is 16.3% (inactive). In the case of `CCC[C@H]1[C@@H](NS(=O)(=O)c2ccc(F)cc2)CC[C@@]23CCCN2C(=O)CCC[C@@H]13` it was -4.65% (inactive); in that of `C=CCN1C(=O)C(O)(CC(=O)c2ccccn2)c2ccccc21` (stereo not drawn), 51.3% (inactive). In the case of `CCOC(=O)CNC(=O)N1Cc2cc(N3CCCCC3)ccc2-n2nncc2C1` it was -62.1% (active); in that of `Cc1nn(-c2ccccc2)nc1C(=O)OCC(=O)N1CCCCC1C` (stereo not drawn), 37.5% (inactive). `O=C(Nc1cccc(Cl)c1)C1CCCN(c2cnccn2)C1` (stereo not drawn): the activity change, negative = inhibition was -9.65% (inactive). The same measure for `Cc1ccccc1OCCC(=O)OCC(=O)NC(C)c1ccccc1` (stereo not drawn): 145% (inactive); for `Cc1cccc(S(=O)(=O)c2cn(Cc3ccccc3)c3cc(N4CCOCC4)c(F)cc3c2=O)c1`: 17.2% (inactive); for `CC(=O)[C@@]12O[C@@H]1C[C@H]1[C@@H]3CC[C@H]4C[C@@H](O)CC[C@]4(C)[C@H]3CC[C@@]12C`: -16% (inactive). For the compound `Cn1cnc2c1c(=O)n(Cc1c(Cl)cccc1Cl)c(=O)n2C`, the activity change, negative = inhibition is -6.74% (inactive).

Regarding `CCOC(=O)c1c(C)oc2nc(C)nc(N3CCN(c4ccc(OC)cc4)CC3)c12`, the activity change, negative = inhibition is -14.4% (inactive). In the case of `O=c1oc2ccccc2cc1-c1cn(-c2ccccc2)c(=S)[nH]1` it was -86.5% (active); in that of `CC(C)(C)Oc1ccccc1Nc1nc(NCCO)nc(N2CCCC2)n1`, 1.45% (inactive); in that of `CC(=O)Nc1ccc(S(=O)(=O)NC2(C(F)(F)F)C(=O)NC(C)=C2C#N)cc1` (stereo not drawn), -29.9% (inactive). In the case of `CSc1nc2ccc(C)cc2c(=O)n1-c1cccnc1` it was -87.3% (active); in that of `CC(=O)N1CCC(C(=O)OCc2ccc(Cl)cc2)(c2ccccc2)CC1`, 7.78% (inactive). The same measure for `COc1cccc2c(C)c(C(=O)O)[nH]c12`: -2.81% (inactive).

`COc1cc(Nc2nc(-c3ccc(OC)c(OC)c3)nc3ccccc23)cc(OC)c1`: the activity change, negative = inhibition was -33.1% (inactive). `NC(=O)C1CCN(C(=O)c2ccc(F)c(S(=O)(=O)N3CCOCC3)c2)CC1`: the activity change, negative = inhibition was -6.8% (inactive).

For the compound `O=C(NCc1nnnn1-c1ccc(Cl)cc1)c1ccc([N+](=O)[O-])o1`, the activity change, negative = inhibition was -63.2% (active). The same measure for `CCOc1ccc(CCN2C(=O)C(=O)N([C@@H](CC(C)C)CN3CCC[C@H]3CN3C(=O)C(=O)NC[C@@H]3Cc3ccccc3)C[C@@H]2CC(C)C)cc1`: -7.85% (inactive); for `O=C(C1CCC(Cn2c(=O)c3sccc3n(Cc3ccccc3F)c2=O)CC1)N1CCCCC1` (stereo not drawn): 3.01% (inactive). The same measure for `Cc1ccc(Cl)cc1NC(=O)C1CCCN(c2cnccn2)C1` (stereo not drawn): -33.4% (inactive) and -71.5% (active); for `CC(C)(C)[C@H]1C=C(C(=O)NCc2ccccc2)O[C@@H](OCc2ccc(CO)cc2)C1`: -2.88% (inactive); for `CCOC(=O)c1cccc(NC(=O)C2CCN(c3ncnc4c3nc3n4CCCCC3)CC2)c1`: 4.29% (inactive).

As to `COc1cc(NC(=O)C2=CC(c3ccc(C)cc3)=NS(=O)(=O)N2C)cc(OC)c1OC`, the activity change, negative = inhibition was 8.94% (inactive). The same measure for `C=CCNC(=O)c1cc2nc(C3CC3)cc(C(F)F)n2n1`: 37.6% (inactive); for `CC(=O)/C(=N\Nc1ccc(Cl)cc1Cl)Sc1cccc2cccnc12`: -103% (active). In the case of `O=C(CCN1CCc2ccccc2C(O)(c2ccccc2)C1)c1ccc2c(c1)OCCO2` (stereo not drawn) it was 25.7% (inactive).

Consider `COc1cc(NC(=O)c2nc3ccccc3nc2C)cc(OC)c1OC`, for which the activity change, negative = inhibition was 22.8% (inactive).

Regarding `CC(=O)N1c2ccc(S(=O)(=O)N3CCCCCC3)cc2CC1C(=O)NCc1ccccc1C` (stereo not drawn), the activity change, negative = inhibition was 8.34% (inactive).

In the case of `CCOc1ccccc1NC(=O)Cn1c(=O)n(-c2cccc(C)c2)c(=O)c2c1c1cc(OC)ccc1n2C`, the activity change, negative = inhibition is 19.1% (inactive).

As to `Cc1cccc(OCC(=O)N(Cc2ccc(C(C)C)cc2)Cc2ccco2)c1C`, the activity change, negative = inhibition was -2.95% (inactive). In the case of `Cc1ccc(C)c2sc(NC(=O)c3ccc(S(=O)(=O)N4CCCC4)cc3)nc12`, the activity change, negative = inhibition was 37.4% (inactive). The same measure for `C[C@@H]1CN([C@@H](C)CO)C(=O)CCCn2nncc2CO[C@H]1CN(C)C(=O)Nc1ccc(C(F)(F)F)cc1`: 8.54% (inactive); for `CC1CC(C)CN(S(=O)(=O)c2ccc(C(=O)NN3CCOCC3)cc2)C1` (stereo not drawn): -27.9% (inactive); for `Cn1cncc1-c1cc2cnc(Nc3ccc(OC(F)(F)F)cc3)cc2[nH]1`: -21.4% (inactive). The same measure for `NS(=O)(=O)c1ccc(N=Nc2c(O)[nH]c3ccc(Br)cc23)cc1`: -60.1% (active); for `O=C(NCCCN1CCCCC1)C1CC(=O)N(CCc2ccccc2)C1` (stereo not drawn): 0.846% (inactive). In the case of `O=c1[nH]c2ccccc2n1C1CCN(CCOc2ccccc2)CC1` it was -29.7% (inactive); in that of `CCOC(=O)[C@]12CCC=C1N(Cc1ccco1)C(=O)[C@H](CC(=O)N1CCSCC1)C2`, -10.1% (inactive); in that of `Cc1cccc(N=Nc2c(O)[nH]c3ccc(F)cc23)c1`, 101% (inactive). As for `CN1CCC[C@@H]1CCO[C@](C)(c1ccccc1)c1ccc(Cl)cc1`, the activity change, negative = inhibition is -62.4% (active). Turning to `CCOc1ccc(C(CC(=O)O)NC(=O)COc2ccccc2)cc1` (stereo not drawn), the activity change, negative = inhibition is 36.3% (inactive). The same measure for `Cc1ccc(C(=O)CC2(O)C(=O)N(CCc3ccccc3)c3ccc(Br)cc32)cc1` (stereo not drawn): -97.7% (active); for `CCOc1cccc(CNC(=O)c2ccc(N3CCCC3)c(NC(=O)Nc3ccccc3CC)c2)c1`: -10.9% (inactive); for `O=C(Nc1ccc(Cl)cc1)c1csc([C@@H]2O[C@H](CO)[C@H](O)[C@H](O)[C@H]2O)n1`: 16.2% (inactive).

For the compound `CC1=C(C(=O)OCc2ccc(C)cc2)C(c2c(Cl)cccc2Cl)CC(=O)N1` (stereo not drawn), the activity change, negative = inhibition was -18.7% (inactive). In the case of `CCc1ccc(NC(=O)CN2C(=O)C(c3ccccc3)=NC23CCCCCC3)cc1` it was 16.1% (inactive); in that of `COc1ccc(F)cc1C(=O)COC(=O)c1n[nH]c(=O)c2ccccc12`, 49.5% (inactive).

In the case of `COc1ccc(N(CC(=O)Nc2ccc(F)c(F)c2)S(=O)(=O)c2c(C)[nH]c(=O)[nH]c2=O)cc1`, the activity change, negative = inhibition is 0% (inactive). Regarding `Cc1cccn2c(=O)c(/C=C(\C#N)C(N)=O)c(N3CCCCCC3)nc12`, the activity change, negative = inhibition is -70.1% (active). In the case of `Cc1sc(C2C(C#N)=C(N)N(c3cccc(Cl)c3)C3=C2C(=O)CCC3)cc1CN1CCOCC1` (stereo not drawn) it was -21.6% (inactive). The same measure for `CC(=O)c1ccc(N2CCN(S(=O)(=O)c3ccc4c(c3)CC(=O)N4C)CC2)cc1`: -36.7% (inactive); for `CSc1ccc(CCNC(=O)C2CCN(c3nnc(-n4cccc4)s3)CC2)cc1`: -19.1% (inactive). `CCCN(CCC)CCCNC(=O)CNC(=O)c1nn(-c2ccc(OC)cc2)c(=O)c2ccccc12`: the activity change, negative = inhibition was -0.192% (inactive). Turning to `Cc1ccc(O)c(NC(=O)c2cc(-c3ccc(F)cc3)no2)c1`, the activity change, negative = inhibition was -17.5% (inactive).

Turning to `CC1CCN(C(=O)c2ccc(S(=O)(=O)Cc3cc(F)ccc3F)c([N+](=O)[O-])c2)CC1`, the activity change, negative = inhibition is -83.1% (active). In the case of `C[C@@H]1CCCCO[C@H](CN(C)Cc2ccccc2)[C@@H](C)CN([C@H](C)CO)C(=O)c2cc(NS(=O)(=O)c3ccc(Cl)cc3)ccc2O1` it was -31.2% (inactive). Take `CN(c1cccc(NC(=O)Nc2ccc(Cl)cc2)c1)S(C)(=O)=O`: the activity change, negative = inhibition is -81.1% (active).

Regarding `O=[N+]([O-])c1ccc(N/N=C2/CCCCC2c2ccccn2)c([N+](=O)[O-])c1` (stereo not drawn), the activity change, negative = inhibition was 4.73% (inactive). The same measure for `COc1ccc([N+](=O)[O-])cc1NCC(=O)c1ccc(C)cc1`: 23.3% (inactive); for `CCOC(=O)c1cccc(NC(=O)C2CCCN(S(=O)(=O)c3cnc[nH]3)C2)c1` (stereo not drawn): -78.2% (active). Turning to `O=C(NCC(c1ccco1)S(=O)(=O)c1cccs1)c1ccc(F)cc1` (stereo not drawn), the activity change, negative = inhibition is 0% (inactive). Take `CC(C)c1ccc(CN2C(=O)C(n3ccc4ccccc43)c3cccc(F)c32)cc1` (stereo not drawn): the activity change, negative = inhibition is -19.8% (inactive).

Turning to `Cc1[nH]c2ccccc2c1/C=C(/C#N)C(=O)NC(C)C`, the activity change, negative = inhibition was -36.7% (inactive). Regarding `CCOc1ccc(S(=O)(=O)N(CC(=O)NCCSCc2ccc(C)cc2)c2ccccc2)cc1`, the activity change, negative = inhibition is 21.6% (inactive). In the case of `Cc1nn(CC(=O)N2CCN(c3cccc(C(F)(F)F)c3)CC2)c(=O)c2cc3sccc3n12` it was 2.88% (inactive); in that of `COc1ccc(-c2nc(CN3CCC(C(=O)NCc4ccccc4)CC3)c(C)o2)cc1OC`, 1.58% (inactive).

As to `C[C@]12CC[C@H](O)C[C@H]1CC[C@@H]1C2CC[C@]2(C)[C@@H](C3=CC(=O)OC3)[C@@H](O)C[C@]12O` (stereo partly drawn), the activity change, negative = inhibition is -99.6% (active).

Turning to `CCn1nc(C)c(NC(=O)/C=C/c2ccc(OC)c(COc3ccc(Br)cc3)c2)c1C`, the activity change, negative = inhibition is -68% (active). Take `CC(C)C[C@H]1CN([C@@H](CC(C)C)CN2CCC[C@@H]2CN2C(=O)C(=O)NC[C@@H]2Cc2ccccc2)C(=O)C(=O)N1CCc1ccccc1`: the activity change, negative = inhibition is -63.2% (active).

For the compound `COc1ccc(S(=O)(=O)N2CCOCC2)cc1NC(=O)CSc1cc(C)ccc1C`, the activity change, negative = inhibition was -10.1% (inactive).

Source of the values: PubChem BioAssay AID1259415 (National Center for Advancing Translational Sciences (NCATS), 2018).
